# Experimental data: PubChem BioAssay AID1159580 (chemical genetic matrix, 2015)
# The whole screen tested about 5,500 compounds, of which about 2,000 (36%) were called active. Inconclusive results (about 18%) are left out. The list shows a part of the results. Values without a mark were called inactive. Cut-off read from the data, not from the text of the source: active = normalized growth mostly below about 0.91 (no sharp cut-off); inconclusive = no clear call, values can overlap the other calls; inactive = mostly above about 0.92.
# Test: chemical genetic growth profiling, strain panel (AID 1159580);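 note: tested at 20 µM; growth read once vehicle control cultures reached saturation at 30 °C; 1 = growth at the plate median or of vehicle wells; lower values mean less growth of the strain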
# Settings: growth OD
smiles,measurement,setting,value
O=[N+]([O-])O[C@H]1CO[C@H]2[C@@H]1OC[C@H]2O[N+](=O)[O-],normalized growth,"S. cerevisiae deletion strains, locus YJR043C, strain POL32, stronger effect = lower value",1.02
same,normalized growth,"S. cerevisiae deletion strains, locus YJR066W, strain TOR1, stronger effect = lower value",0.946
same,normalized growth,"S. cerevisiae deletion strains, locus YKL009W, strain mrt4, stronger effect = lower value",1.03
same,normalized growth,"S. cerevisiae deletion strains, locus YKL068W, stronger effect = lower value",1.01
same,normalized growth,"S. cerevisiae deletion strains, locus YKL085W, strain MDH1 (second series), stronger effect = lower value",1.01
same,normalized growth,"S. cerevisiae deletion strains, locus YKL085W, strain MDH1, stronger effect = lower value",1.01
same,normalized growth,"S. cerevisiae deletion strains, locus YKL160W, strain elf1, stronger effect = lower value",0.98
same,normalized growth,"S. cerevisiae deletion strains, locus YKL190W, strain CNB1, stronger effect = lower value",1.02
same,normalized growth,"S. cerevisiae deletion strains, locus YKR001C, strain vps1, stronger effect = lower value",1.02
same,normalized growth,"S. cerevisiae deletion strains, locus YKR026C, strain gcn3, stronger effect = lower value",0.993
same,normalized growth,"S. cerevisiae deletion strains, locus YKR091W, strain srl3, stronger effect = lower value",0.993
same,normalized growth,"S. cerevisiae deletion strains, locus YLL001W, strain dnm1, stronger effect = lower value",0.971
same,normalized growth,"S. cerevisiae deletion strains, locus YLL026W, stronger effect = lower value",1
same,normalized growth,"S. cerevisiae deletion strains, locus YLL041C, strain sdh2, stronger effect = lower value",0.998
same,normalized growth,"S. cerevisiae deletion strains, locus YLR027C, strain aat2, stronger effect = lower value",1.01
same,normalized growth,"S. cerevisiae deletion strains, locus YLR039C, strain RIC1, stronger effect = lower value",1.05
same,normalized growth,"S. cerevisiae deletion strains, locus YLR058C, strain SHM2, stronger effect = lower value",1.01
same,normalized growth,"S. cerevisiae deletion strains, locus YLR102C, strain apc9, stronger effect = lower value",1.01
same,normalized growth,"S. cerevisiae deletion strains, locus YLR113W, strain HOG1, stronger effect = lower value",0.926
same,normalized growth,"S. cerevisiae deletion strains, locus YLR221C, strain rsa3, stronger effect = lower value",0.995
same,normalized growth,"S. cerevisiae deletion strains, locus YLR258W, strain gsy2, stronger effect = lower value",0.995
same,normalized growth,"S. cerevisiae deletion strains, locus YLR262C, strain YPT6 (second series), stronger effect = lower value",1
same,normalized growth,"S. cerevisiae deletion strains, locus YLR262C, strain YPT6, stronger effect = lower value",1.02
same,normalized growth,"S. cerevisiae deletion strains, locus YLR268W, strain sec22, stronger effect = lower value",1.04
same,normalized growth,"S. cerevisiae deletion strains, locus YLR320W, strain mms22, stronger effect = lower value",0.979
same,normalized growth,"S. cerevisiae deletion strains, locus YLR330W, strain CHS5, stronger effect = lower value",1.01
same,normalized growth,"S. cerevisiae deletion strains, locus YLR342W, strain FKS1 (second series), stronger effect = lower value",1.04
same,normalized growth,"S. cerevisiae deletion strains, locus YLR342W, strain FKS1, stronger effect = lower value",0.995
same,normalized growth,"S. cerevisiae deletion strains, locus YLR357W, strain rsc2, stronger effect = lower value",0.983
same,normalized growth,"S. cerevisiae deletion strains, locus YLR370C, strain arc18, stronger effect = lower value",0.992
same,normalized growth,"S. cerevisiae deletion strains, locus YLR371W, strain rom2, stronger effect = lower value",1
same,normalized growth,"S. cerevisiae deletion strains, locus YLR384C, strain iki3, stronger effect = lower value",0.981
same,normalized growth,"S. cerevisiae deletion strains, locus YLR418C, strain cdc73, stronger effect = lower value",1.09
same,normalized growth,"S. cerevisiae deletion strains, locus YML016C, strain PPZ1, stronger effect = lower value",1.01
same,normalized growth,"S. cerevisiae deletion strains, locus YML032C, strain rad52, stronger effect = lower value",1.03
same,normalized growth,"S. cerevisiae deletion strains, locus YML120C, strain ndi1, stronger effect = lower value",0.966
same,normalized growth,"S. cerevisiae deletion strains, locus YML124C, strain tub3, stronger effect = lower value",1.02
same,normalized growth,"S. cerevisiae deletion strains, locus YMR058W, strain fet3, stronger effect = lower value",1
same,normalized growth,"S. cerevisiae deletion strains, locus YMR078C, strain ctf18, stronger effect = lower value",1.02
same,normalized growth,"S. cerevisiae deletion strains, locus YMR125W, strain sto1, stronger effect = lower value",0.996
same,normalized growth,"S. cerevisiae deletion strains, locus YMR129W, stronger effect = lower value",0.988
same,normalized growth,"S. cerevisiae deletion strains, locus YMR205C, strain PFK2, stronger effect = lower value",0.963
same,normalized growth,"S. cerevisiae deletion strains, locus YMR223W, strain ubp8, stronger effect = lower value",1.05
same,normalized growth,"S. cerevisiae deletion strains, locus YMR231W, strain pep5, stronger effect = lower value",1
same,normalized growth,"S. cerevisiae deletion strains, locus YMR307W, strain GAS1, stronger effect = lower value",1.05
same,normalized growth,"S. cerevisiae deletion strains, locus YNL067W, strain RPL9B, stronger effect = lower value",1.01
same,normalized growth,"S. cerevisiae deletion strains, locus YNL071W, strain lat1, stronger effect = lower value",0.996
same,normalized growth,"S. cerevisiae deletion strains, locus YNL128W, strain TEP1, stronger effect = lower value",1.03
same,normalized growth,"S. cerevisiae deletion strains, locus YNL183C, strain NPR1, stronger effect = lower value",0.955
same,normalized growth,"S. cerevisiae deletion strains, locus YNL209W, strain ssb2, stronger effect = lower value",0.994
same,normalized growth,"S. cerevisiae deletion strains, locus YNL233W, strain BNI4, stronger effect = lower value",1.01
same,normalized growth,"S. cerevisiae deletion strains, locus YNL248C, strain rpa49, stronger effect = lower value",1.01
same,normalized growth,"S. cerevisiae deletion strains, locus YNL250W, strain rad50, stronger effect = lower value",1.05
same,normalized growth,"S. cerevisiae deletion strains, locus YNL271C, strain bni1, stronger effect = lower value",1.01
same,normalized growth,"S. cerevisiae deletion strains, locus YNL298W, strain CLA4, stronger effect = lower value",1.03
same,normalized growth,"S. cerevisiae deletion strains, locus YNL307C, strain MCK1, stronger effect = lower value",1.02
same,normalized growth,"S. cerevisiae deletion strains, locus YNL322C, strain KRE1 (second series), stronger effect = lower value",0.979
same,normalized growth,"S. cerevisiae deletion strains, locus YNR049C, strain mso1, stronger effect = lower value",0.981
same,normalized growth,"S. cerevisiae deletion strains, locus YNR052C, strain pop2, stronger effect = lower value",1.02
same,normalized growth,"S. cerevisiae deletion strains, locus YOL006C, strain TOP1, stronger effect = lower value",1.01
same,normalized growth,"S. cerevisiae deletion strains, locus YOL012C, strain htz1",1.04
same,normalized growth,"S. cerevisiae deletion strains, locus YOL147C, strain pex11, stronger effect = lower value",1.02
same,normalized growth,"S. cerevisiae deletion strains, locus YOR001W, strain rrp6, stronger effect = lower value",1.01
same,normalized growth,"S. cerevisiae deletion strains, locus YOR061W, strain CKA2, stronger effect = lower value",1.01
same,normalized growth,"S. cerevisiae deletion strains, locus YOR069W, strain VPS5, stronger effect = lower value",1.01
same,normalized growth,"S. cerevisiae deletion strains, locus YOR070C, strain gyp1, stronger effect = lower value",1
same,normalized growth,"S. cerevisiae deletion strains, locus YOR080W, strain dia2, stronger effect = lower value",0.994
same,normalized growth,"S. cerevisiae deletion strains, locus YOR083W, strain WHI5, stronger effect = lower value",0.977
same,normalized growth,"S. cerevisiae deletion strains, locus YOR106W, strain vam3, stronger effect = lower value",1
same,normalized growth,"S. cerevisiae deletion strains, locus YOR136W, strain idh2, stronger effect = lower value",1.02
same,normalized growth,"S. cerevisiae deletion strains, locus YOR144C, strain elg1, stronger effect = lower value",1.02
same,normalized growth,"S. cerevisiae deletion strains, locus YOR184W, strain ser1, stronger effect = lower value",1.03
same,normalized growth,"S. cerevisiae deletion strains, locus YOR231W, strain MKK1, stronger effect = lower value",0.837 (active)
same,normalized growth,"S. cerevisiae deletion strains, locus YOR265W, strain rbl2, stronger effect = lower value",0.994
same,normalized growth,"S. cerevisiae deletion strains, locus YOR270C, strain vph1, stronger effect = lower value",1.02
same,normalized growth,"S. cerevisiae deletion strains, locus YOR290C, strain snf2, stronger effect = lower value",0.939
same,normalized growth,"S. cerevisiae deletion strains, locus YOR316C, strain cot1, stronger effect = lower value",1.01
same,normalized growth,"S. cerevisiae deletion strains, locus YPL051W, strain arl3, stronger effect = lower value",0.985
same,normalized growth,"S. cerevisiae deletion strains, locus YPL078C, strain atp4, stronger effect = lower value",0.979
same,normalized growth,"S. cerevisiae deletion strains, locus YPL106C, strain sse1, stronger effect = lower value",0.949
same,normalized growth,"S. cerevisiae deletion strains, locus YPL240C, strain hsp82, stronger effect = lower value",1
same,normalized growth,"S. cerevisiae deletion strains, locus YPL256C, strain CLN2, stronger effect = lower value",0.938
same,normalized growth,"S. cerevisiae deletion strains, locus YPR119W, strain clb2, stronger effect = lower value",1.02
same,normalized growth,"S. cerevisiae deletion strains, locus YPR141C, strain kar3, stronger effect = lower value",1.02
same,normalized growth,"S. cerevisiae deletion strains, locus YPR163C, strain tif3, stronger effect = lower value",1.01
same,normalized growth,"S. cerevisiae deletion strains, locus YPR167C, strain met16, stronger effect = lower value",1.02
same,normalized growth,"S. cerevisiae deletion strains, strain wtn01, stronger effect = lower value",1.05
same,normalized growth,"S. cerevisiae strains, strain wild type, stronger effect = lower value",1.02
